In PubChem BioAssay (Tox21) one finds Potency data, which are given here for eight compounds.

A short description of assay [1]: Nuclear factor erythroid 2-related factor 2/antioxidant responsive element (Nrf2/ARE) small molecule agonists: qHTS cell viability counter screen in human keratinocytes (AID 1919968; active = well fitted curve in the direction sought with a large enough effect in the repeat runs; an effect the other way counts as inactive or inconclusive; note: nearly all actives have a fitted effect of over 55% in size). In short, it runs like this:
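KeratinoSens cells (HaCaT keratinocytes stably carrying an ARE-luciferase reporter) were seeded at 1,500 cells/well and rested 5 h at 37 C/5% CO2. They were then exposed to compounds in DMSO for 23 h. Viability was read by CellTiter-Fluor fluorescence after 1 h.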
Background: Quantitative high-throughput screening tests each substance at several concentrations.

The nature of assay [2]: Nuclear factor erythroid 2-related factor 2/antioxidant responsive element (Nrf2/ARE) small molecule agonists: luciferase reporter gene qHTS assay in human keratinocytes (AID 1919969). Note: nearly all actives have a fitted effect of over 35% in size. Note: potency is the fitted concentration of half-maximal effect. For orientation: Reporter assays use an easily measured gene product as a stand-in for the process of interest.
The target in assay [3] is Gonadotropin-releasing hormone receptor (Homo sapiens) (UniProt P30968). Kind of assay: Human gonadotropin-releasing hormone receptor (GnRHR) small molecule agonists, calcium flux assay in GnRHR-HEK293 cells (AID 1920063). Note: nearly all actives have a fitted effect of over 35% in size. Note: potency is the fitted concentration of half-maximal effect. The essentials: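 HEK293 cells stably expressing human GnRHR were plated 18 h at 37 °C, loaded with calcium dye 1 h at 37 °C, then given compound in agonist mode; fluorescence (Ex/Em 480/540) read kinetically for 3 min at 1 s intervals.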
(In general: A change in cytosolic calcium serves as a functional read-out for many receptors and channels.)

The target of assay [4] is KiSS-1 receptor (Homo sapiens) (UniProt Q969F8). Kind of assay: Human kisspeptin (KISS1R) small molecule agonists, calcium flux assay in KISS1R-HEK293 cells (AID 1920064; active = well fitted curve in the direction sought with a large enough effect in the repeat runs; an effect the other way counts as inactive or inconclusive). The essentials: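 HEK293 cells stably expressing human KISS1R were plated 18 h at 37 °C, loaded with calcium dye for 1 h at 37 °C, then given compound by pin tool. Fluorescence (Ex/Em 480/540) was read kinetically for 3 min.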

The nature of assay [5]: p53 small molecule agonists, cell-based qHTS assay with human liver microsomes: qHTS cell viability counter screen (AID 1963579). Note: nearly all actives have a fitted effect of over 45% in size. The essentials: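 Seed p53RE-bla cells at 4,000 per well; incubate 5 h at 37 C; add compound, human liver microsomes and NADPH; incubate 16 h at 37 C; add CellTiter-Glo; after 30 min at room temperature, read luminescence.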
Assay [6] can be described thus: p53 small molecule agonists, cell-based qHTS assay with rat liver microsomes: qHTS cell viability counter screen (AID 1963580). Note: nearly all actives have a fitted effect of over 45% in size. The essentials:
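p53RE-bla HCT-116 cells were exposed 16 h at 37 C to compounds with rat liver microsomes (0.5 mg/mL) and NADPH (0.5 mg/mL). Viability was measured in the same wells as ATP content by CellTiter-Glo luminescence.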

The nature of assay [7]: p53 small molecule agonists, cell-based qHTS assay: qHTS cell viability counter screen (AID 1963581). Note: nearly all actives have a fitted effect of over 45% in size. The essentials: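 p53RE-bla HCT-116 cells were exposed to compounds for 16 h at 37 C; after the beta-lactamase FRET read in the same wells, CellTiter-Glo was added and luminescence (intracellular ATP) read after 30 min at room temperature.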
The target in assay [8] is 5-hydroxytryptamine receptor 2A (Homo sapiens) (UniProt P28223). In words: 5-hydroxytryptamine receptor 2A (HTR2A) small molecule agonists, cell-based qHTS assay (AID 1963587). Note: nearly all actives have a fitted effect of over 30% in size. In short, it runs like this: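 CHO cells stably expressing human HTR2A, plated 18 h, loaded with calcium dye 1 h at 37 C. Agonist mode: compounds added and intracellular calcium fluorescence recorded kinetically for 2 min at 1 sec intervals.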

Assay [9] addresses Muscarinic acetylcholine receptor M1 (Homo sapiens) (UniProt P11229). Kind of assay: Cholinergic receptor muscarinic 1 (CHRM1) small molecule antagonists, cell-based qHTS assay (AID 1963588). Note: nearly all actives have a fitted effect of over 40% in size. The essentials: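 CHRM1-CHO calcium-flux assay, antagonist mode. Cells were seeded 18 h, dye-loaded 1 h at 37 C and given compound for 5 min at RT, then acetylcholine was added at 50nM. FDSS fluorescence was read 3 min; 15 concentrations, three runs.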

Assay [10] shares this target. Kind of assay: Cholinergic receptor muscarinic 1 (CHRM1) small molecule agonists, cell-based qHTS assay (AID 1963589). Note: nearly all actives have a fitted effect of over 35% in size. The essentials:
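CHO cells stably expressing human CHRM1, seeded 18 h at 37 C/5% CO2, dye-loaded 1 h at 37 C, then given compound in agonist mode; intracellular calcium fluorescence read kinetically at 1 s intervals. Fifteen concentrations, three independent runs.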

Assay [11] can be described thus: cAMP Responsive Elements (CRE) small molecule agonists, cell-based qHTS assay (AID 1963590). In short, it runs like this: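 CRE-bla HEK 293T cells in DMEM with 10% dialyzed FBS, NEAA, pyruvate and 25 mM HEPES were plated 18 h at 37 C/5% CO2, then exposed to compounds in DMSO for 3 h before LiveBLAzer B/G FRET substrate addition.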
Assay [12] can be described thus: cAMP Responsive Elements (CRE) small molecule antagonists, cell-based qHTS assay (AID 1963591; active = well fitted inhibition curve with a large enough effect in the signal ratio in the repeat runs, not every such curve was filed as active; the % refers to the signal ratio). In short, it runs like this: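 CRE-bla HEK293T cells were plated 18 h at 37 °C/5% CO2, pinned with compound in DMSO, then stimulated with NKH477 at 0.25 uM final for 3 h. LiveBLAzer B/G FRET substrate was added and plates incubated 2 h at room temperature.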
The target of assay [13] is Beta-2 adrenergic receptor (Homo sapiens) (UniProt P07550). Kind of assay: Adrenergic beta2 receptor (ADRB2) small molecule antagonists, cell-based qHTS assay (AID 1963592). Note: series mostly up to about 92 µM; nearly all actives have a fitted effect of over 50% in size. In short, it runs like this:
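Cells (CHO, stable ADRB2 overexpression) incubated 18-20hr at 37C; compounds added from DMSO; agonist mix (1nM isoproterenol, 100uM IBMX, 25uM Ro-20-1724) added; 0.5hr RT; d2-cAMP and anti-cAMP-cryptate added; 1hr RT; 665/615 nm read.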

The target is the same in assay [14]. In words: Adrenergic beta2 receptor (ADRB2) small molecule agonists, cell-based qHTS assay (AID 1963593).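 Note: CHO cells stably overexpressing human ADRB2.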 In short, it runs like this: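 CHO cells stably over-expressing ADRB2 were plated overnight at 37C, then dosed with compounds plus a stimulation mix containing 100uM IBMX and 25uM Ro-20-1724 for 0.5hr at room temperature. cAMP was measured by HTRF competition, 1hr.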

The target of assay [15] is D(2) dopamine receptor (Homo sapiens) (UniProt P14416). Kind of assay: Dopamine D2 receptor (DRD2) small molecule agonists, cell-based qHTS assay (AID 1963594). Note: nearly all actives have a fitted effect of over 35% in size. The essentials:
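HEK293 cells stably expressing human DRD2, pre-treated with PDE inhibitor Ro20-1724 (0.1 mM final) and compound 10 min at room temperature, then stimulated with NKH477 (200nM […]) for 30 min. cAMP read by HTRF (665/620 nm).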

Assay [16] has the same target. In words: Dopamine D2 receptor (DRD2) small molecule antagonists, cell-based qHTS assay (AID 1963595; active = well fitted inhibition curve with a large enough effect in the signal ratio in the repeat runs, with a control signal flat; the % refers to the signal ratio). In short, it runs like this:
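Cells were plated and grown for 24 h at 37 °C. Ro20-1724 (0.1 mM final) went in first, then compound for 10 min. NKH477 (200 nM) with quinpirole (12 nM) followed for 30 min at RT, then HTRF detection reagents for 1 h.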

Assay [17] is described as follows: G protein-coupled receptor (GPCR) small molecule agonists, calcium flux assay: HEK293 wild type cell line counter screen (AID 1920065). The essentials:
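Cells were plated and cultured 18 h at 37 C/5% CO2, then loaded with calcium dye for 1 h at 37 C. Compounds in DMSO were pin-transferred in agonist mode, and fluorescence (Ex/Em 480/540) was read kinetically for 3 min at 1 s intervals.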

Assay [18] addresses 5-hydroxytryptamine receptor 2A (Homo sapiens) (UniProt P28223). Kind of assay: 5-hydroxytryptamine receptor 2A (HTR2A) small molecule antagonists, cell-based qHTS assay (AID 1963586). Note: nearly all actives have a fitted effect of over 45% in size. The essentials:
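Antagonist-mode intracellular calcium assay: DOI (4 nM) added after 5 min compound pre-incubation at room temperature to dye-loaded HTR2A-CHO cells. Fluorescence followed for 3 min, sampled every second.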

The nature of assay [19]: p53 small molecule agonists, cell-based qHTS assay with rat liver microsomes (AID 1963578). In short, it runs like this: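 Fluorescence from a beta-lactamase reporter under a p53 response element was measured after cells had been incubated 16 h at 37 C with test compound and rat liver microsomes plus NADPH (0.5 mg/mL final each).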
The nature of assay [20]: p53 small molecule agonists, cell-based qHTS assay (AID 1963582; active = well fitted activation curve with a large enough effect in the signal ratio in the repeat runs, not every such curve was filed as active; the % refers to the signal ratio). In short, it runs like this: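 p53RE-bla beta-lactamase reporter cells rested 5 h at 37 C/5% CO2, then received compounds in DMSO by pin transfer and were incubated 16 h at 37 C. LiveBLAzer B/G FRET substrate was loaded for 2 h at room temperature before fluorescence reading.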

Results filed as inconclusive are left out. Calls of active or inactive are those of the source. Unless noted, calls come from the whole dose curve.

Sequence of D(2) dopamine receptor (Homo sapiens) (P14416 whole entry, looked up): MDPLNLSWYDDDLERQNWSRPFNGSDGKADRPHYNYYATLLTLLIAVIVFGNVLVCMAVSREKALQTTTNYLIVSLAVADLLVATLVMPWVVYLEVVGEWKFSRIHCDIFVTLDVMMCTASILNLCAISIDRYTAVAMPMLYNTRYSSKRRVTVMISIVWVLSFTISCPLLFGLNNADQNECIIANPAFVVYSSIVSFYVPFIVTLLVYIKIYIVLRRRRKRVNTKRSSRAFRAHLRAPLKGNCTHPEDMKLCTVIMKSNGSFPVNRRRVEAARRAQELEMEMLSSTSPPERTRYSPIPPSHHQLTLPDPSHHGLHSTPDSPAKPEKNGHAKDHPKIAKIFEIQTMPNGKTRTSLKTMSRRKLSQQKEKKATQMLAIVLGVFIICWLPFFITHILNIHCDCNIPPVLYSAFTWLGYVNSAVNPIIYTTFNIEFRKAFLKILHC
Sequence of Muscarinic acetylcholine receptor M1 (Homo sapiens) (P11229 whole entry, looked up): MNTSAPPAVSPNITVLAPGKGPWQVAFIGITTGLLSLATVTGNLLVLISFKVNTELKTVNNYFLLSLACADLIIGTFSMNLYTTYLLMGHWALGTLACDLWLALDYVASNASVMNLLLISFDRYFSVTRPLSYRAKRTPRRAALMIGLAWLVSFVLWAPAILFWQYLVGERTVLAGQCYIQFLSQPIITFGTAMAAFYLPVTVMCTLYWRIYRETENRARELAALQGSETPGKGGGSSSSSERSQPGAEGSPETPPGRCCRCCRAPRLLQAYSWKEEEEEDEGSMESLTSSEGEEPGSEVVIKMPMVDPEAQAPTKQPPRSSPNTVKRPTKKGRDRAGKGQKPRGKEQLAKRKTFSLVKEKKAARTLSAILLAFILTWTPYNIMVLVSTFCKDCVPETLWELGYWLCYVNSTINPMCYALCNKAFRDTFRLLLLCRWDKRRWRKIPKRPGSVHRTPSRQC
Sequence of Gonadotropin-releasing hormone receptor (Homo sapiens) (P30968 whole entry, looked up): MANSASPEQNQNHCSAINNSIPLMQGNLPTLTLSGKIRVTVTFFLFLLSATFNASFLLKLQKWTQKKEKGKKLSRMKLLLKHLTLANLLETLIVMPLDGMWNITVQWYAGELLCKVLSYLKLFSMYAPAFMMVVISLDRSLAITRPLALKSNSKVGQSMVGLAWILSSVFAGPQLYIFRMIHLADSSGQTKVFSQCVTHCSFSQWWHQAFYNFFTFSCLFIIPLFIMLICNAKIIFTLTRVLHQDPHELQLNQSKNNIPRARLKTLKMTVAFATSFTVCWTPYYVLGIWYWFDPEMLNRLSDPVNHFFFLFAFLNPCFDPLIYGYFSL
Sequence of 5-hydroxytryptamine receptor 2A (Homo sapiens) (P28223 whole entry, looked up): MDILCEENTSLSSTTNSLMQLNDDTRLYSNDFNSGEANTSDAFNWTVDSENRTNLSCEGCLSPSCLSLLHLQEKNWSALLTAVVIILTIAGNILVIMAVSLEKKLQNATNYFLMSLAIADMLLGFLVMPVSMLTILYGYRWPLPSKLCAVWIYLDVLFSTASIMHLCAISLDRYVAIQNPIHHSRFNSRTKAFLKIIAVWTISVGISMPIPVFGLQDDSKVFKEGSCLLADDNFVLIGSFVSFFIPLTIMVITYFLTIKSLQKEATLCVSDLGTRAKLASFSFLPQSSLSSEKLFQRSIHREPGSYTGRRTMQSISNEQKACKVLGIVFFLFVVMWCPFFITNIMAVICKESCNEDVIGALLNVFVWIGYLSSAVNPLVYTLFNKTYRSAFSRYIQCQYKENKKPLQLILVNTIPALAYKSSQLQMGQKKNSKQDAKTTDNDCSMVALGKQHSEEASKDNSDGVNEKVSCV
Sequence of Beta-2 adrenergic receptor (Homo sapiens) (P07550 whole entry, looked up): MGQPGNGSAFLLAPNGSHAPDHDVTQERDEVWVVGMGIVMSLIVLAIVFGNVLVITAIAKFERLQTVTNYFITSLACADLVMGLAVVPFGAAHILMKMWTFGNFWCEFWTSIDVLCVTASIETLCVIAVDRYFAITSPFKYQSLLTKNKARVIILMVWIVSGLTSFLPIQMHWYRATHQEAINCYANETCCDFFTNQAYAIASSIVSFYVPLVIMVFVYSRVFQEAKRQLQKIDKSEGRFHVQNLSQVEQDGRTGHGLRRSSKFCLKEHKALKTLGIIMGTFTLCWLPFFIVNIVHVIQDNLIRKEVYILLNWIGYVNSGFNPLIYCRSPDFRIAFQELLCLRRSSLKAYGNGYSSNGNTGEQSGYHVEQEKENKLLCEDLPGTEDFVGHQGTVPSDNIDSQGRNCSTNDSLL
Sequence of KiSS-1 receptor (Homo sapiens) (Q969F8 whole entry, looked up): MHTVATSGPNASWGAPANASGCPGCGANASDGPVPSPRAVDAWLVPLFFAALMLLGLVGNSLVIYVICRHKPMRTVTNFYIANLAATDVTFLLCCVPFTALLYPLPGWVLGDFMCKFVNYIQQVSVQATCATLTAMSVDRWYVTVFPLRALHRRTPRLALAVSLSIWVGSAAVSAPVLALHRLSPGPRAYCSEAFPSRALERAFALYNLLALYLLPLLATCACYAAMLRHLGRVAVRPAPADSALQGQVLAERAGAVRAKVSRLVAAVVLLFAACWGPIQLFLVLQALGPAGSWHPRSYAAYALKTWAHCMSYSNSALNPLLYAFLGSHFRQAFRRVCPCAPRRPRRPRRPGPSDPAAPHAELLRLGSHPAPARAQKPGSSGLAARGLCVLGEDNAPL

For the compound `CCC(C(=O)NC(=O)NC(C)=O)c1ccccc1` (centres undefined), the Potency result in assay [1], in assay [2], in assay [3], in assay [4], in assay [5] and in assay [6] was “inactive” throughout. Besides, the Potency entry in assay [7], in [8], in assay [9], in assay [10], in assay [11] and in assay [12] was “inactive” in each case. In addition, the Potency result in assay [13], in assay [14], in [15] and in assay [16] was “inactive” throughout.

Consider `CN(C)[C@@H]1C(=O)C(C(N)=O)=C(O)[C@@]2(O)C(=O)C3=C(O)c4c(O)ccc(Cl)c4[C@@H](O)[C@H]3C[C@@H]12`, for which the Potency result in [1], in assay [2], in assay [3], in [17], in assay [5] and in [6] was “inactive” in each case. Further, the Potency result in assay [7], in [18], in [8], in [9], in [10] and in [13] was “inactive” in each case. Further, the Potency result in assay [14], in assay [15] and in [16] was “inactive” each time.

As for `CC1(C)[C@@H](OC(=O)CCC(=O)O)CC[C@]2(C)[C@H]3C(=O)C=C4[C@@H]5C[C@@](C)(C(=O)O)CC[C@]5(C)CC[C@@]4(C)[C@]3(C)CC[C@@H]12`, the Potency entry in assay [1], in assay [2], in assay [3], in assay [17], in assay [19] and in [5] was “inactive” in each case. The Potency entry in [6], in assay [18], in assay [9], in assay [10], in assay [11] and in assay [12] was “inactive” each time. The Potency entry in assay [13], in [15] and in [16] was “inactive” each time.

As to `CCCC(=O)O[C@]1(C(=O)CO)CC[C@H]2[C@@H]3CCC4=CC(=O)CC[C@]4(C)[C@H]3[C@@H](O)C[C@@]21C`, the Potency entry in [1], in assay [2], in assay [3], in [17], in assay [5] and in assay [6] was “inactive” in each case. Besides, the Potency result in [7], in [18], in [8], in assay [10], in assay [11] and in assay [13] was “inactive” each time. In addition, the Potency entry in assay [15] and in [16] was “inactive” in each case.

On to `C[N+](C)(C)CCOC(N)=O`, for which the Potency entry in [1], in assay [2], in assay [17], in assay [19], in assay [6] and in [7] was “inactive” each time. For the same compound, the Potency result in assay [20], in [11], in assay [12], in assay [13], in assay [14] and in assay [15] was “inactive” in each case. Further, the Potency result in assay [16] is “inactive”. Also, the Potency in [3] was 2.39 µM (active).

`CCCCCC=CCC=CCCCCCCCC(=O)OCC`: the Potency entry in assay [1], in assay [3], in [17], in [19], in assay [5] and in assay [6] was “inactive” each time. Besides, the Potency entry in assay [7], in [20], in assay [8], in assay [9], in assay [13] and in assay [16] was “inactive” throughout. Also, the Potency in assay [2] was 29.8 µM (active).

For `COc1cc(C(C)(C)C)c(O)c(C(C)(C)C)c1`, the Potency result in [1], in assay [3], in assay [17], in assay [5], in assay [7] and in [18] was “inactive” each time. Moreover, the Potency entry in [8], in assay [10], in assay [13], in assay [14], in [15] and in assay [16] was “inactive” in each case. Also, the Potency in [2] is 48.6 µM (active).

As for `CCOC(=O)OC(C)OC(=O)[C@@H]1N2C(=O)[C@@H](NC(=O)[C@H](N)c3ccccc3)[C@H]2SC1(C)C` (some centres undefined), the Potency result in [1], in assay [2], in assay [3], in [17], in assay [6] and in assay [7] was “inactive” each time. For the same compound, the Potency entry in assay [8], in assay [9], in [10], in [11], in assay [12] and in assay [13] was “inactive” in each case. Also, the Potency result in [15] and in [16] was “inactive” in each case.
